# MARV entry inh = Marburg virus entry inhibition. Marburg virus pseudotyped entry inhibition, cell reporter. Potency, µM (titrated, usually from 37.8 µM), inactives show at the highest dose activity change, negative = inhibition, usual class: inhibitors. 300,000 tested, 1.8% active; calls by dose curve; tested in HEK293 cells; further: potency means the concentration at half of the fitted maximal effect
# Lassa entry inh = blocks Lassa virus binding to or entry into cells; Lassa virus pseudotype entry inhibition, cell reporter; Potency, µM (highest dose often 37.9 µM), inactives show at the top dose activity change, negative = inhibition, usual class: inhibitors; 300,000 tested, 1.2% active; AID 540256; calls by dose curve; tested in HEK293 cells; further: potency means the concentration at half of the fitted maximal effect; nearly all actives have a fitted effect of over 50% in size
# Giardia FBPA inh = blocks Giardia fructose-bisphosphate aldolase activity. A8B2U2. purified Giardia FBPA. AID 2451. Potency, µM (titrated, usually from 59.6 µM), inactives show top-dose activity, negative = inhibition, usual class: inhibitors. 290,000 tested, 0.71% active; further: potency means the concentration at half of the fitted maximal effect; nearly all actives have a fitted effect of over 55% in size
# Target sequence (A8B2U2 whole entry, looked up): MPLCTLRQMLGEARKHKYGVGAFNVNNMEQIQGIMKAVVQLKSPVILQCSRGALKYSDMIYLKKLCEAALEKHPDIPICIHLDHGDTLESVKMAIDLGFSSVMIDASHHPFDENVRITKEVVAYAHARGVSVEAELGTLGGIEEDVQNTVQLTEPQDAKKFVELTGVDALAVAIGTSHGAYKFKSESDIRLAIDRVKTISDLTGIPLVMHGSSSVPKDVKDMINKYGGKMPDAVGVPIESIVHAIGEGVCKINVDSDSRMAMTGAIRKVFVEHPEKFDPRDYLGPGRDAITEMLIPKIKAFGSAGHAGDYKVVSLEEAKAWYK
#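 Giardia FBPA (40 nM reagent) was preincubated 10 min at RT with compound (up to 57.5 uM final), then substrate plus GAPDH/TPI/NAD/arsenate coupling system with diaphorase/resazurin was added; resorufin fluorescence (525/598 nm) was read after 20 min.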
# FMDV inh = blocks foot and mouth disease virus; FMDV antiviral cell-based qHTS; Potency, µM (series often up to 57.9 µM), inactives show at the top dose activity change, negative = inhibition, actives largely listed as inhibitors; 410,000 tested, 1.2% active; AID 1159524; calls by dose curve; tested in HEK293T cells; further: read-out not given here; potency means the concentration at half of the fitted maximal effect; nearly all actives have a fitted effect of over 45% in size
# HCV inh = inhibitors of hepatitis C virus infection | 340,000 tested, 3.4% active | Huh7.5.1 HCVcc-Cre infection, luciferase reporter, 44 h | Potency, µM (series often up to 41.8 µM), for inactives: at the highest dose activity change, negative = inhibition, most hits filed as inhibitors; further: potency means the concentration at half of the fitted maximal effect
#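 Whole-lifecycle infectious HCVcc-Cre system; cells 1,000/well, compound then virus (~0.5 moi) added 4 h after plating, 44 h culture. Luciferase read 15 sec following 15 min substrate incubation, room temp.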
# HCMV inh = human cytomegalovirus inhibition; AID 1259415; activity change, negative = inhibition, % at 57.5 µM; HFF cells, HCMV-luciferase reporter, 72 h; hits give low values; 410,000 tested, 4.5% active; in the data active means activity change below about -60%; inconclusive means no clear call, values can overlap the other calls; inactive means above about -39%
#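 Two compound doses tested in HFFs infected with HCMV-luciferase, MOI 1 PFU/cell, 72 h at 37C. Lysate luminescence read with OneGlo; data normalized against buffer-only and 10uM Salinomycin inhibitor controls.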
# * = called active by the depositor; u = inconclusive; x = not tested or not shown; [ ] = dose if it differs, or a comment. Only some compounds are listed: those with a hit (about 8.3% of all), similar ones and a draw of the others. Unless noted, the call rests on the fitted dose curve; in most records, active means well fitted curve in the direction sought with a large enough effect; inconclusive means small, poorly fitted or top-dose-only effect, or another doubt; inactive means no such curve, though single readings can be large; an effect the other way counts as inactive or inconclusive. On the % scale 0 is the no-effect control and ±100 the full control effect.
SMILES,MARV entry inh,Lassa entry inh,Giardia FBPA inh,FMDV inh,HCV inh,HCMV inh
OC[C@@H]1O[C@H](O)[C@H](O)[C@@H](O)[C@@H]1O,x,x,7%,x,x,x
Cc1cccc(C(=O)Nc2c(C(=O)NCc3ccc(Cl)cc3)sc3nc(C)cc(C)c23)c1,u,u,x,4%,x,-75*
CCOC(=O)Cn1nc(C)c(NC(=O)COc2ccc(C)c(C)c2)c1C,14%[46.1 µM],4%[46.1 µM],4%,-22%,0%,-61*
COc1ccc(N2CCN(C(=O)c3cn(C4CCCCC4)c(=O)c4c3c3ccccc3n4C)CC2)cc1,u,u,x,28%,x,-26
O=C(Nc1ccccc1)c1nc[nH]c1C(=O)NCc1ccccc1,x,x,x,-15%,-13%,-1
COCC(C)n1c(C)cc(C(=O)COc2ccc(S(=O)(=O)N3CCOCC3)cc2Cl)c1C (stereo unspecified),u,u,-1%,u,14µM*,40
Cc1cc2c(c(=O)o1)[C@@H](O)[C@H]1O[C@@H]1C2=O,x,x,-5%[12.9 µM],x,x,x
O=C(CCCC1=NS(=O)(=O)c2ccccc2N1)N1CCN(c2ccc(Cl)cc2)CC1,10%,17%,1%,-15%,-13%[8.37 µM],-19
COC(=O)C(c1ccccc1)(c1cn(C)c2ccccc12)C(Nc1ccccc1)c1cccc(Br)c1 (stereo unspecified),x,x,x,x,x,-14
O=C(Nc1ccc(CN2CCOCC2)cc1)c1ccc(F)cc1,x,x,2%,59%,0%,96
COc1cccc(CNCCSc2nnnn2C)c1OCc1ccc(Cl)cc1,10µM*,-1%[46.1 µM],x,0%,x,u
O=C(CCCN1C(=O)/C(=C\c2ccccc2)SC1=S)N1CCOCC1,u,-14%,x,-22%,u,-99*
O=C(c1ccccc1Cl)N1CCN(S(=O)(=O)c2cccs2)CC1,2%,17%,x,-30%,x,21
Cc1cc(O)c(C(=O)/C=C/c2ccccc2Br)c(=O)o1,14%[46.1 µM],u,3%,11µM*,-16%,-87*
O=S(=O)(c1ccccc1)C(Br)S(=O)(=O)c1ccccc1,x,x,x,15%,x,2
Cc1ccc(C2(C)CC(C)(C)N(C(=O)CSc3nnc(C)s3)c3ccccc32)cc1 (stereo unspecified),u,7.9µM*,-3%,u,u,-39
CCCCOc1ccc(C(=O)Nc2ccc3c(c2)OCO3)cc1,x,x,1%,45%,-20%,-36
O=C(CSc1c2c(nc3ccc(Cl)cc13)CCCC2)N1CCN(C(=O)c2ccco2)CC1,x,x,x,25µM*,u,52
CCC[C@H](/C=C/C(=O)OC(C)(C)C)NC(=O)C(F)(F)F,x,x,x,x,x,17
COC(=O)C1=C(O)/C(=C\c2sccc2C)N=C1C,1%,-3%,-7%,15%,7%,2
CC(=O)c1ccccc1NC(C(=O)NC1CCCCC1)C(C)C (stereo unspecified),x,x,x,x,x,6
CC(=O)N1c2c(cc(Br)cc2S(=O)(=O)NCc2cccnc2)CC1C (stereo unspecified),-1%,7%,1%,52%,18%,41
COc1cccc(/C=N/N2C(=O)CSC2=S)c1O,u,8%,-19%,1%,9%,105
N=c1ccn(Cc2c(Cl)cccc2Cl)cc1,u,-13%[46.1 µM],5%,-28%,u,-78*
O=C(NCc1ccccc1)Nc1cccn(Cc2c(F)cccc2Cl)c1=O,x,x,-25%,u,u,-74*
SMILES,MARV entry inh,Lassa entry inh,Giardia FBPA inh,FMDV inh,HCV inh,HCMV inh
COc1cc(/C=C/C(=O)OCC(=O)c2c(N)n(C)c(=O)n(C)c2=O)ccc1OCC#N,6.3µM*,u,2%,-15%,u,20
COc1cc(NC(=O)c2cc(OC)c(OC)c(OC)c2)c(OC)cc1NC(=O)CN1CCCCC1,u,-24%,-10%,-10%,2.5µM*,34
O=S(=O)(NCCc1csc2nc(-c3ccccc3)nn12)c1ccc(Oc2ccccc2)cc1,x,u,x,-9%,x,-67*
NC(=O)C1CCN(C2=C(Cl)C(=O)c3ccccc3C2=O)CC1,u,u,u,22µM*,2.5µM*,79
CCCCCCc1cc2cc(-c3nnc(-c4ccccc4O)o3)c(=O)oc2cc1O,19%,-1%,4%,u,u,-104*
O=C(Nc1ccc(Cl)c(-c2nc3ccccc3o2)c1)c1ccc(-c2cccc([N+](=O)[O-])c2)o1,19%[46.1 µM],0%[46.1 µM],x,-10%,x,-103*
O=C1N(Cc2cccc(Cl)c2)C[C@@H]2C[C@@H](c3cccn3-c3ccccn3)N3CCC[C@@]123,u,u,-7%,-29%,6.3µM*,-34
O=C(Nc1nnc(SCc2ccc(F)cc2)s1)c1cccnc1Cl,6%[46.1 µM],-18%[46.1 µM],11%,-13%,7%,18
COC(=O)c1ccc2c(c1)N(CC(=O)Nc1ccc(C)cc1Cl)C(=O)c1ccccc1S2,x,u,x,-16%,x,18
COc1cc(C(=O)N2CCc3c([nH]c4ccccc34)C2c2ccc(F)cc2)cc(OC)c1OC (stereo unspecified),x,8.9µM*,x,-14%,x,29
COC(=O)C(C(C)C)N1CC(=O)c2ccccc2S1(=O)=O (stereo unspecified),x,x,0%,x,x,x
CC1CCCN(S(=O)(=O)c2cc(C(=O)NCCc3ccc(S(N)(=O)=O)cc3)ccc2Cl)C1 (stereo unspecified),x,x,x,18µM*,7.9µM*,u
Cc1ccccc1-c1ccc2c(c1)COCC(=O)N2C,x,x,x,x,x,1
COc1ccccc1N1CCN(c2cc(N3CCCC3)nc(C)n2)CC1,4%,-8%,-1%,11%,u,-103*
Cc1ccc(Sc2ccc([N+](=O)[O-])cc2[N+](=O)[O-])nc1,u,u,-13%,u,-5%,4
Cn1c(=S)oc2ccccc21,2%[46.1 µM],5%,-2%,-1%,11%,29
CCC(C)Nc1c2c(nc3c(-c4ccccc4)c(C)nn13)CCC2 (stereo unspecified),-16%,-15%,4%,u,2.2µM*,u
O=S(=O)(NCCc1csc(-c2cccc(F)c2)n1)c1cc(F)ccc1F,x,-3%[46.1 µM],x,32%,x,-106*
COc1ccc(/C=C2\SC(=S)N(CCCC(=O)N3CCOCC3)C2=O)cc1,u,-23%,x,-18%,-1%,u
COCCNC(=O)[C@H]1[C@H](CO)[C@H]2Cn3c(ccc(-c4ccc(F)cc4)c3=O)[C@@H]1N2C(=O)NC(C)C,x,x,x,x,x,3
Cc1cc(C)n(CCC(=O)N/N=C/c2c(O)ccc3ccccc23)n1,x,x,-18%,-26%,u,-83*
Cc1ccc(Cl)cc1N1CCN(C(=O)c2ccc(CS(=O)c3ccccc3)o2)CC1 (stereo unspecified),x,u,x,0%,x,-20
O=C(CCN1C(=O)/C(=C\c2cccs2)SC1=S)Nc1ccc(C(=O)O)cc1,x,x,x,-9%,9%,-21
CC(=O)Oc1ccc(/C=C/C(=O)CC2OC(Oc3cc(OC(C)=O)c4c(c3)O[C@@H](c3ccc(OC(C)=O)cc3)CC4=O)C(OC(C)=O)C(OC(C)=O)C2OC(C)=O)cc1 (stereo partly specified),x,x,6%,x,x,x

# From PubChem BioAssay
